# Experimental data reported in PubChem BioAssay AID743433 (Vanderbilt Specialized Chemistry Center, 2014).
# Target: Metabotropic glutamate receptor 2 (Homo sapiens) (UniProt Q14416)
# Test: off-target activity check on mGlu2 receptor – cell-based, GIRK thallium flux, agonist curve fold shift, selectivity assay for mGlu8/mGlu7 PAM project, profiling panel (AID 743433)
# Settings: mGlu2/GIRK cells, agonist CRC shift, agonist EC50 fold shift, at 10 µM
# Metabotropic glutamate receptor 2 (Homo sapiens), sequence (Q14416 whole entry, looked up): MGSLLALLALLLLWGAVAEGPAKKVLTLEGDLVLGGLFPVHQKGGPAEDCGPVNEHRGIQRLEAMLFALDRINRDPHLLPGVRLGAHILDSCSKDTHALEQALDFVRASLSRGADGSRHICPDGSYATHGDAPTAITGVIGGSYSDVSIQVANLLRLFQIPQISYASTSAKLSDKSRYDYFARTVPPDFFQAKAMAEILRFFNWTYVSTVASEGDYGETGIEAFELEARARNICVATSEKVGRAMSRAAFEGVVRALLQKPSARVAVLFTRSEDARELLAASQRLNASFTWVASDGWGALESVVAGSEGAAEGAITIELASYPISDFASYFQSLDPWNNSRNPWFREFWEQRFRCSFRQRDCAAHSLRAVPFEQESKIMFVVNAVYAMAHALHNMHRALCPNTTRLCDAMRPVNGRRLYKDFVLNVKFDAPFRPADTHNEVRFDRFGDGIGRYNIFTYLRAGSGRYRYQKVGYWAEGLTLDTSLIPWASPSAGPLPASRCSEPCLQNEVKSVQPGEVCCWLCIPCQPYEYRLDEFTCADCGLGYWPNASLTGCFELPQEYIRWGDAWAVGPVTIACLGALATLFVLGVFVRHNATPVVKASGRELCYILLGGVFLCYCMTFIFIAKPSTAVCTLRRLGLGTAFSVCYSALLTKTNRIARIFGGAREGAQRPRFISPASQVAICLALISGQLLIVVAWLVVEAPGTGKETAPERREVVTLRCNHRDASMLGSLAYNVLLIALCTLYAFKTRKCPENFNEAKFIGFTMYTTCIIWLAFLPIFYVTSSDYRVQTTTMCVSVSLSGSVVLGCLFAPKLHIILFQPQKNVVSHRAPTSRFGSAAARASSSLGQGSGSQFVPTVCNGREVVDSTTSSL
structure (smiles),measurement,value
COC(=O)c1ccc(-n2c(C)cc(C(=O)CSc3ccc(NC(C)=O)cc3)c2C)cc1,fold shift,1
